# Hit rate of the full screen: of about 300,000 compounds, about 3,700 (1.2%) were called active. Inconclusive results (about 20%) are left out. This excerpt belongs to a sample that is enriched for actives. A number with no mark means an inactive call. Calls come from the whole dose curve; tested in HEK293 cells.
# Assay: qHTS for Inhibitors of binding or entry into cells for Lassa Virus; note: nearly all actives have a fitted effect of over 50% in size
# Conditions: Lassa virus pseudotype entry inhibition, cell reporter; series mostly up to 37.9 µM; activity change, negative = inhibition: at the top concentration
# % is set by controls: 0 for no effect and ±100 for the full control effect; potency is the fitted concentration of half-maximal effect.
SMILES,"activity change, negative = inhibition",Potency
CCn1c(=S)[nH]c2cc(S(=O)(=O)N3CCOCC3)ccc21,17%,–
O=C(O)CCCCc1nc2ccccc2s1,-0.106%,–
Cc1cccc(NC(=S)NCc2ccc3[nH]c4c(c3c2)CCCC4)c1,–,20.6 µM (active)
COC(=O)c1cnc(N2CCN(c3ccccc3OC)CC2)c2ccccc12,-11.8% [at 46.1 µM],–
COc1cccc2sc(NNC(=O)c3nc4ccccc4s3)nc12,-3.86%,–
NS(=O)(=O)c1ccc(Nc2nc(-c3ccccc3)cs2)cc1,-25.5%,–
O=C(CN1C(=O)NC2(CCCCC2)C1=O)NCCc1c[nH]c2ccccc12,-1.27%,–
CCCCN1CC(COc2ccccc2)Oc2cccc(F)c2S1(=O)=O (configuration not stated),19.5% [at 46.1 µM],–
CNN/C(N=Cc1ccc([N+](=O)[O-])s1)=N\S(=O)(=O)c1cc(C)c(Cl)cc1SCc1ccccc1,-0.987%,–
COc1ccc(/C=C2\SC(=O)N(CCC(=O)NC3CCS(=O)(=O)C3)C2=O)cc1 (configuration not stated),-21.2% [at 46.1 µM],–
CC1Cc2ccccc2N1S(=O)(=O)c1cccc(C(=O)OCC(=O)N2CCOCC2)c1 (configuration not stated),-11.3% [at 46.1 µM],–
COc1ccc(C(=O)Nc2ccccc2C(=O)N/N=C/c2ccccc2OC)cc1,5.36%,–
CC(C)(C)CC(C)(C)NCC(O)COCCOc1ccc(Br)cc1 (configuration not stated),–,13 µM (active)
CCOc1ccc(N(Cc2ccccc2)C(=O)c2nc(S(C)(=O)=O)ncc2Cl)cc1,–,2.51 µM (active)
Cc1cc(C(=O)CCl)c(C)n1CC1COc2ccccc2O1 (configuration not stated),-4.21%,–
COc1cc(/C=C2\SC(=S)N(Nc3ncc(C(F)(F)F)cc3Cl)C2=O)cc(OC)c1OC,-0.887%,–
Cc1ccc(S(=O)(=O)N/N=C(\c2ccccc2)C2CC2)cc1,16.6% [at 46.1 µM],–
CCC(C(=O)NC1CCCC1)N(C(=O)c1snc(C(N)=O)c1N)c1ccc2c(c1)OCCO2 (configuration not stated),-18.4%,–
CC/C(C)=N/Nc1nc2sc3c(c2c(=O)[nH]1)CC(C)(C)OC3,–,5.01 µM (active)
O=C(Nc1cccc(C(=O)NC2CC2)c1)c1ccc(F)c(S(=O)(=O)N2CCOCC2)c1,2.79%,–
COc1ccc(Cc2nnc(N/N=C/c3ccccc3O)[nH]c2=O)cc1OC,–,3.98 µM (active)
Cc1c(C(=O)Nc2cccc(S(=O)(=O)N3CCOCC3)c2)oc2ccccc12,-20.8%,–

SMILES,"activity change, negative = inhibition",Potency
O=C(Nc1ccc(-c2nc3cc(NC(=O)c4ccccc4Cl)ccc3o2)cc1)c1ccccc1Cl,-18% [at 46.1 µM],–
Cc1c[n+]([O-])ccc1[N+](=O)[O-],7.49% [at 46.1 µM],–
CN(C)CCCN(C(=O)c1ccc(S(=O)(=O)N2CCCCCC2)cc1)c1nc2cc3c(cc2s1)OCCO3,–,14.1 µM (active)
Nc1ncc(-c2cc3ccccc3oc2=O)s1,-24.4%,–
CC(C)(CNC(=O)c1ccc(Cl)c(S(=O)(=O)N2CCc3ccccc3C2)c1)N1CCOCC1,–,11.2 µM (active)
CCn1c(/C=C/c2ccc([N+](=O)[O-])o2)nc2ccccc2c1=O,–,3.66 µM (active)
Nc1c(-c2ccccc2)nnn1Cc1ccccc1,-13.1% [at 46.1 µM],–
C=CCNC(=O)C1CC2c3ccccc3C1c1ccccc12 (configuration not stated),1.7%,–
CCOc1ccc(C(=O)Nc2cc(OC)ccc2OC)cc1,20.4%,–
COc1cc(Nc2nccc(-c3cnn4ncccc34)n2)cc(OC)c1,–,2.5 µM (active)
CN(CC(=O)NCC(c1ccccc1)N1CCCC1)S(=O)(=O)c1ccc(Cl)cc1 (configuration not stated),-1.71%,–
Cc1ccc(NC2CCCN(C(=O)CCc3cn[nH]c3)C2)cc1C (configuration not stated),-7.91%,–
CCC(=O)Nc1ccc2nc(SCC(=O)N3CCc4ccccc43)sc2c1,8.37% [at 46.1 µM],–
COc1cccc(/C=N/Nc2ncc(C(F)(F)F)cc2Cl)c1O,–,7.94 µM (active)
O=C(CCCN1C(=O)/C(=C\c2ccccc2)SC1=S)Nc1ccccc1O,-22.6% [at 46.1 µM],–
COc1ccc(C(=O)OCc2cc(=O)n3ccsc3n2)cc1F,17.1%,–
COc1cccc(NC(=O)CC2C(=O)NCCN2C(=S)Nc2ccc(F)cc2)c1 (configuration not stated),0.0127%,–
COc1cccc(Nc2ncccc2C(=O)O)c1,12.8%,–
C=CCn1cc(C(=O)NCc2ccc(Cl)cc2)c(=O)c2cc(S(=O)(=O)N(CC)CC)ccc21,–,0.398 µM (active)
CCN(CC)S(=O)(=O)c1ccc2[nH]cc(C(=O)NCCc3ccccc3)c(=O)c2c1,–,0.224 µM (active)
Cc1ccc(OCc2cc(C(=O)N(C)CCn3ccnc3C)no2)cc1C,-3.12%,–
O=C(Nc1ccccc1C(=O)Nc1ccncc1)c1ccc([N+](=O)[O-])cc1,12.2%,–

SMILES,"activity change, negative = inhibition",Potency
CC(C)[C@H]1COCCS(=O)(=O)N1Cc1ccccc1-c1cccc2c1sc1ccccc12,-3.69% [at 46.1 µM],–
CCOc1ccc(NC(=O)c2ncoc2-c2ccco2)cc1,20.4% [at 46.1 µM],–
Cc1ccc(-c2cc(C(=O)NC3CCN(Cc4ccccc4)CC3)c3ccccc3n2)cc1,11.4% [at 46.1 µM],–
O=C(CC(=O)Nc1ccc(Cl)c(Cl)c1)N/N=C/c1ccc(O)cc1,-16.6%,–
Cc1ccccc1-c1nc2scc(CCNC(=O)C(=O)Nc3ccc(F)cc3F)n2n1,-11.2% [at 46.1 µM],–
O=C(COc1ccccc1F)Nc1nc(-c2ccccn2)cs1,-25.7% [at 46.1 µM],–
Cc1cc(Br)ccc1NC(=O)c1cnc(N2CCN(c3ccccn3)CC2)c2ccccc12,–,16.4 µM (active)
COc1ccc(C(CNC(=O)c2cc3c(s2)CCCC3)N2CCOCC2)cc1 (configuration not stated),-8.98% [at 46.1 µM],–
CCC(=O)OCCNc1nc(-c2ccccc2)nc2ccccc12,-0.495% [at 46.1 µM],–
CCCOc1ccc(C(=O)NCCc2ccccc2)cc1,–,2.51 µM (active)
COc1ccccc1N1CCN(c2nc(C)cc(=O)[nH]2)CC1,3.38% [at 46.1 µM],–
c1ccc2c(c1)OCC(CNc1ncnc3nc[nH]c13)O2 (configuration not stated),9.89%,–
c1ccc(CCc2ccccn2)cc1,4.27%,–
CCOc1ccc(NC(=O)CCc2c(C)nn(-c3ccc(N4CCCC4)nn3)c2C)cc1,3.23% [at 46.1 µM],–
Cn1c2ccccc2c2c(C(=O)N3CCN(c4ccc(F)cc4)CC3)cn(C3CCCC3)c(=O)c21,–,10 µM (active)
O=C(COC(=O)c1cnccn1)Nc1ccc(Cl)cc1C(F)(F)F,11.6%,–
COc1ccc(CCNC(=O)C(Sc2ccccn2)c2ccccc2)cc1OC (configuration not stated),-5.66%,–
C/C(=N\NC(=S)NCc1ccccc1)c1ccc(Cl)cc1,–,5.8 µM (active)
Fc1ccc(-c2nc(Nc3cccc(Cl)c3)nc3c2COc2ccccc2-3)cc1,-1.69% [at 46.1 µM],–
Cc1ccccc1CS(=O)(=O)CC1Nc2ccc(C(=O)NCc3ccc(Cl)cc3)cc2NC1=O (configuration not stated),-11.5% [at 46.1 µM],–
CCN(CC)c1ccc(/C=N/Nc2nc(C)cc(=O)[nH]2)cc1,-18.2%,–
CCOc1ccc(N(Cc2ccccc2)C(=O)c2nc(SCC)ncc2Cl)cc1,-1.9% [at 46.1 µM],–

SMILES,"activity change, negative = inhibition",Potency
Cc1cccc(Cn2c(SCCO)nc3c2c(=O)n(C)c(=O)n3C)c1,-2.24%,–
CC(=NNC(=O)c1ccncc1)c1ccc(Cl)c(Cl)c1,0.42% [at 46.1 µM],–
CCC(CC)C(=O)N1CCc2cc(OC)c(OC)cc2C1COc1ccc(F)cc1 (configuration not stated),-13.9% [at 46.1 µM],–
O=c1c2c(nc3nc[nH]n13)CCC2,9.91%,–
Cc1nc(N2CCOCC2)c2c(C)c(C(=O)Nc3ccc(C(F)(F)F)cc3)sc2n1,–,2.24 µM (active)
C=CCN1C(=O)N(Cc2ccccc2)c2ccccc2S1(=O)=O,3.36% [at 46.1 µM],–
COC(=O)Cc1nc2c(N)nc(N)nc2[nH]c1=O,-1.05% [at 46.1 µM],–
O=c1[nH]c(CCl)nc2cc(-c3ccc(Cl)cc3)sc12,–,10 µM (active)
S=C(NCC1COc2ccccc2O1)Nc1ccc(Br)cc1 (configuration not stated),3.35%,–
O=C(CN1CCN(c2ccccn2)CC1)N1CCc2ccccc21,15.1%,–
CC1=NN(C(N)=S)C(=O)C1N=Nc1cc(Cl)ccc1Cl (configuration not stated),13.6% [at 46.1 µM],–
CCCN1CCN(C(=O)CCCNC(=O)c2ccc(Cl)cc2)CC1,19.3% [at 46.1 µM],–
Fc1cc(Br)ccc1NC(=S)Nc1cccnc1,-0.674% [at 46.1 µM],–
Cc1ccc(Nc2c(O)nc[nH]c2=O)cc1C,29.7% [at 46.1 µM],–
N/C(=N\OC(=O)Nc1ccc(Cl)c(Cl)c1)c1ncc(C(F)(F)F)cc1Cl,-1.23%,–
COC(=O)Nc1nc2ccc(Oc3ccc(NC(=O)Nc4cccc(Cl)c4)cc3)cc2[nH]1,–,6.28 µM (active)
O=C(Nc1ccc(NC(=O)c2cccs2)cn1)c1ccco1,–,3.98 µM (active)
CCOc1ccc(NC(=O)CSc2nncn2C)cc1,-5.3%,–
NC(=O)C1(Nc2ccc(-c3ccccc3)cc2)CCCC1,12.5%,–
Cc1cccnc1CCNC(=O)C1CCC(=O)N(Cc2cccc(F)c2)C1 (configuration not stated),-1.79%,–
C[C@]12CCC(=O)C=C1C=CC1C2CC[C@@]2(C)C1CC[C@@]21CCC(=O)O1 (some centres not stated),7.55% [at 46.1 µM],–
COc1ccc(C2=Nc3cc(C)ccc3OC2)cc1,–,10 µM (active)

SMILES,"activity change, negative = inhibition",Potency
CC(C)c1ccc(S(=O)(=O)N2CCN(C(=O)CN3C(=O)NC(C)(c4ccccc4)C3=O)CC2)cc1 (configuration not stated),-6.41%,–
COc1ccc(C2NCCCC2c2ccccc2)cc1 (configuration not stated),6.16%,–
COc1ccc(OCCCC(=O)NCCc2ccccc2)cc1,-18.8%,–
CCN(c1ccccc1)S(=O)(=O)c1cccc(C(=O)O)c1,5.63%,–
Cc1nc(/N=C(\N)NC(=O)NC2CCCCC2)nc2ccccc12,–,22.4 µM (active)
CCN(CC)S(=O)(=O)c1ccc(N2CCOCC2)c(NC(=O)C2CSC3(C)CCC(=O)N23)c1 (configuration not stated),3.13%,–
CN(C)C(CNC(=O)c1cc2ccccc2o1)c1ccccc1 (configuration not stated),1.37%,–
NC(N)=N/N=C/c1ccc(Cl)c([N+](=O)[O-])c1,10.6%,–
O=C1c2ccccc2C(=O)C1c1ccccc1F,18%,–
Nc1cccnc1Sc1ccccc1,6.71%,–
COc1ccccc1C(=O)Nc1ccc(Nc2ccccc2)cc1,8.44%,–
CCOc1ccc2oc(C(=O)N(CC)CC(=O)Nc3ccc(NC(C)=O)cc3)c(C)c2c1,-17.5%,–
Cc1cc(C(=O)Cn2cnc3cc([N+](=O)[O-])ccc3c2=O)c(C)n1CC1CCCO1 (configuration not stated),2.49%,–
Cc1ccc(SCC(=O)N2CCN(c3ccc(F)cc3)CC2)cc1,-2.07% [at 46.1 µM],–
COc1cc(NC(=O)CSc2ccc(-c3cccnc3)nn2)cc(OC)c1,2.53%,–
O=c1c(-c2cccc(Cl)c2)c[nH]n1-c1ccccc1,-0.387%,–
COc1cc(Cl)c(C)cc1NC(=O)CN1CCCCCC1,-0.418%,–
Cc1cc(C)nc(NC(=O)C(C)N2C(=O)c3ccccc3C2=O)n1 (configuration not stated),17.9%,–
CCCCn1c(N)c(N(CCOC)C(=O)c2cccc(OCc3ccccc3)c2)c(=O)[nH]c1=O,1.78%,–

# Source: PubChem BioAssay AID540256 (National Center for Advancing Translational Sciences (NCATS), 2011)
